# High-throughput results as filed in PubChem BioAssay.
# Most compounds without a hit are left out; they make up all but 4.3% or so of the library.
# GRIN3A LBD mod – modulators (binders) of human NR3A ligand-binding domain; NR3A LBD differential scanning fluorimetry, Tm shift; 0% = protein alone, 100% = glycine-bound protein; Tm shift relative to glycine control, % at 25 µM; 340,000 tested, 2.5% active; AID 1259313;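 active means melting temperature shift of at least 10% of the positive control shift, at one fixed dose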
# sPLA2-III inh – Inhibits HGIII-sPLA2 liposome hydrolysis, primary screen; Q9NZ20; QFRET BODIPY PC-A2 liposome hydrolysis, fluorescence; inhibition, % at 12.2 µM; 370,000 tested, 0.56% active;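 active means inhibition above mean plus 3 SD of compounds lying within the high and low control bounds, cut at about 19% in these data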;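 further: 0% = median of test compound wells and 100% = no enzyme DMSO wells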
# FAS-TE inh – FAS thioesterase (human) inhibition; recombinant FAS-TE, OMFH fluorogenic substrate, fluorescence endpoint; inhibition, % at 15 µM; AID 602261; P49327; 360,000 tested, 0.67% active;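 active means compounds whose normalised, plate-corrected inhibition of enzyme fluorescence in the single-dose primary screen is 50% or more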;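 further: 0% = DMSO with enzyme and 100% = substrate without enzyme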
# ADAM10 inh – inhibits human ADAM10; O14672; AID 720582; inhibition, % at 7 µM; recombinant ADAM10, EDANS/DABCYL FRET peptide cleavage, 3 h; 370,000 tested, 0.62% active;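 active means inhibition above a per-campaign cutoff equal to the mean of compounds falling between control-based bounds plus 3 SD, cut at about 20% in these data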;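 further: 0% = DMSO wells while the 100% control is not disclosed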
# ADAM17 inh – inhibits human ADAM17; AID 720648; recombinant ADAM17, EDANS/DABCYL FRET peptide cleavage; 370,000 tested, 0.83% active; P78536; inhibition, % at 6.95 µM;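 active means inhibition above the mean of compounds lying between control limits plus 3 SD, set per campaign, cut at about 8.5% in these data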;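 further: 0% = DMSO-only wells as the low control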
# Active calls of the source: *; i = inactive; . = no result given.
SMILES,GRIN3A LBD mod,sPLA2-III inh,FAS-TE inh,ADAM10 inh,ADAM17 inh
OC1CCCCC1N1CCC(c2ccccc2)CC1 (stereo unspecified),1,-2,-2,-1,-2
CCOc1ccc(NC(=O)c2ccc(NC(=O)COC(=O)Cc3ccccc3)cc2)cc1,17*,0,-9,-1,-3
C=C1C(O)[C@@H]2O[C@]3(CC[C@H](/C=C/C(C)[C@@H]4CC(C)=CC5(O[C@H](C[C@@](C)(O)C(=O)O)CCC5O)O4)O3)CC[C@H]2O[C@@H]1C(O)CC(C)[C@H]1OC2(CCCCO2)CCC1C (stereo partly specified),13*,.,.,.,.
COC(=O)[C@H]1C[C@@]2(C)c3ccccc3N[C@H]2N1,.,10,.,-2,2
Cc1cc(C)cc(N2C(=O)NC(=O)/C(=C\C=C\c3ccco3)C2=O)c1,12*,-8,-12,-1,0
Cc1cc(=O)oc2cc(OCC(=O)N3C[C@H]4C[C@@H](C3)c3cccc(=O)n3C4)c(Cl)cc12,0,2,8,-66,-14
CC1C2Cc3ccc(O)cc3C1(C)CCN2CC1CC1 (stereo unspecified),.,-1,.,-8,0
COc1ccc(Cc2cn(C)c(N)n2)cc1,.,7,.,-11,-5
O=C(Nc1ccc(C(F)(F)F)cc1)c1cccn(Cc2ccc3c(c2)OC(F)(F)O3)c1=O,25*,-3,43,8,0
Cc1c2ccncc2c(C)c2c1[nH]c1ccccc12,-11,.,-40,.,.
COC(=O)C1=C(c2ccc(F)cc2OCc2ccccc2)C[C@@H]2CC[C@H]1N2C(=O)NCc1ccc2c(c1)OCO2,-1,-9,25,22*,7
CC(c1ccccc1)n1cc(C(=O)NC2CCCC2)nn1 (stereo unspecified),.,3,.,9,1
CCN(CC)c1ccc(/C=C2\C(=O)NC(=O)N(Cc3ccco3)C2=O)cc1,24*,1,-12,-2,-1
CC(C)c1onc(C(=O)N2CCC3(CC2)OCCO3)c1[N+](=O)[O-],16*,6,-4,-4,4
C=C(C)[C@@]12OC3(c4ccccc4)O[C@@H]1C1[C@@H]4O[C@]4(CO)[C@@H](O)[C@]4(O)C(=O)C(C)=C[C@H]4[C@@]1(O3)[C@H](C)[C@H]2OC(=O)/C=C/C=C/c1ccccc1 (stereo partly specified),2,.,57*,.,.
Nc1c(C(=O)NCCc2ccccc2)c2nc3ccccc3nc2n1CCN1CCOCC1,12*,-10,17,-474,-199
C[C@H](CO)N1C[C@H](C)[C@@H](CN(C)C(=O)Oc2ccc3ccccc3c2)OCc2cn(nn2)CCCC1=O,.,12,-6,-24,-2
O=c1[nH]c2ccccc2n1C1CCN(C(c2nnnn2-c2ccc3c(c2)OCCO3)C2CC2)CC1 (stereo unspecified),.,6,10,-3,1
CC(=NCc1ccco1)c1c(O)n(C)c(=O)n(C)c1=O,-1,7,-5,-2,1
CC(C)(C)n1nnnc1C1CN=C(c2ccccc2)c2ccccc2N1 (stereo unspecified),.,1,.,-7,-1
COC1C(OC(=O)c2ccc(C)[nH]2)C(O)C(Oc2ccc3c(O)c(NC(=O)c4ccc(O)c(CC=C(C)C)c4)c(=O)oc3c2Cl)OC1(C)C (stereo unspecified),20*,-24,10,9,6
c1ccc(CCN2CCC3CCNC3C2)cc1 (stereo unspecified),.,-4,.,-9,-3
O=C1NCN(c2ccccc2)C12CCN(C(c1ccnc3ccccc13)c1nnnn1Cc1ccccc1)CC2 (stereo unspecified),.,-2,7,-11,-4
C/C=C1/C[N+]2(C)CCC34C(=C(C=O)[C@H]1C[C@@H]32)Nc1ccccc14 (stereo partly specified),-1,2,-4,-19,-8
O=C1C2CC=CCC2C(=O)N1SC(Cl)(Cl)Cl (stereo unspecified),.,4,.,5,-2
SMILES,GRIN3A LBD mod,sPLA2-III inh,FAS-TE inh,ADAM10 inh,ADAM17 inh
CC1C(c2ccccc2)OCCN1C (stereo unspecified),11*,11,-3,-6,-7
COC(=O)[C@@H]1[C@@H](C(=O)OC)C2(c3ccccc3-c3ccccc32)N(c2ccc(Cl)cc2)N1C#N,3,-7,17,3,-2
CCCNC(=O)N1[C@H]2CC[C@@H]1C(C(=O)OC)=C(c1ccc(Cl)c(C(F)(F)F)c1)C2,24*,-4,0,3,3
CC(C)(C)c1cc(O)ccc1O,.,8,.,-11,-7
CC(C)(C)Cc1nnc(NC(=O)COc2ccc(Cl)cc2Cl)o1,.,6,.,-2,-5
O=c1[nH]c(=O)n(Cc2ccccc2)c(O)c1/C=C1\C=Nc2ccccc21,10*,-12,-7,-7,-1
O=C(c1cc(C(=O)NCc2ccccc2)c(=O)n(Cc2ccccc2)c1)c1cc(Cl)ccc1O,13*,-21,21,1,-1
O=c1[nH]c(=O)n(CCC2=CCCCC2)c(O)c1C=NC1CCN(Cc2ccccc2)CC1,-4,13,0,-6,8.9*
C[N+](C)(C)CC(=O)O,13*,3,-5,3,-1
Cc1ccc(OP(=O)(NCc2ccccc2)Oc2ccc(C)cc2)cc1,13*,-3,27,3,2
CCN1CCN(Cc2ccccc2C)CC1,40*,1,-8,0,0
CCN(CC)CCCN=Cc1c(O)n(-c2cccc(C)c2C)c(=O)[nH]c1=O,11*,12,-5,-1,-2
COC(=O)C1=C(N)Oc2c(c(=O)oc3ccccc23)[C@]12C(=O)N(C)c1ccccc12,17*,-5,-2,-3,-1
Cc1ccc(NP(=O)(Oc2ccccc2)Oc2ccccc2)cc1,-2,2,-2,1,-1
O=c1[nH]c(=S)[nH]c(O)c1N=Nc1cc(S(=O)(=O)Nc2ccc(Cl)cc2)ccc1Cl,13*,5,44,-10,0
O=[N+]([O-])c1ccc(N2CCCCCC2)c2ncccc12,21*,6,16,5,2
O=C(Nc1ccc(Cl)cc1)N1CC2CC(C1)c1cccc(=O)n1C2 (stereo unspecified),11*,7,-1,1,-6
O=C(C[N+]12CCC(CC1)C(CO)C2)c1ccc([N+](=O)[O-])cc1 (stereo unspecified),0,4,-2,-4,0
COC(=O)C1=C(c2ccc(OC)c(OC)c2)C[C@@H]2CC[C@H]1N2C(=O)NCCCOC(C)C,-1,8,-13,1,2
CCn1c(=O)n(CC(=O)N2CCC3(CC2)OCCO3)c(=O)c2ccccc21,14*,-2,-9,-4,0
COc1ccc(-c2cc(=NCCCCCC(=O)O)c3cc(C)ccc3o2)cc1,1,5,-5,i,i
O=C(Nc1cccc(Cl)c1)OC1CN2CCC1CC2 (stereo unspecified),42*,-17,20,14,8
Cc1ccc(OC(=O)N(C)C[C@@H]2OCc3ccccc3-c3c(n(C)c4ccccc34)C(=O)N([C@H](C)CO)C[C@H]2C)cc1,.,-32,.,12,5
CN1OC[C@@H]2CN[C@H](c3ccc(Br)cc3)C[C@@H]21,.,-2,-8,-18,4
